# Where “and” joins values, the source holds several entries; their conditions need not be identical. Equal values may be shown once. A structure can be active in one record and inactive in another. Calls of active or inactive are those of the source. How the source made its calls: active means hit-call score of the fitted dose curve at least 0.9, where 1 is the maximum; inactive means score below 0.9.
# Key:
# [1] = read-out: Interleukin 17F (IL17F), IL17F (gene 112744); assay: BSK_BT_xIL17F: BioMAP Diversity Plus: BT Assay for Interleukin 17F (IL17F) Biomarker Activity (AID 2284243); conditions: primary human B cells with PBMC
# Method in brief: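 Human PBMC co-cultured with B cells, compound exposure 24 h; secreted IL-17F quantified by Luminex xMAP, referenced to DMSO control. PBMC viability measured in parallel by Alamar Blue reduction.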
# [2] = read-out: Actin alpha 1 (ACTA1), ACTA1 (gene 58); assay: BSK_MyoF_ACTA1: BioMAP Diversity Plus: MyoF Assay for Actin alpha 1 (ACTA1) Biomarker Activity (AID 2284244); conditions: primary human lung fibroblasts
# Method in brief: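 Cells were exposed to chemical for 24 h before a-SMA levels were quantified by ELISA in human lung fibroblasts. Increases were fitted against DMSO as negative control; parallel SRB staining (0.1% after 10% TCA fixation, 560 nm) assessed cytotoxicity.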
# [3] = read-out: Interleukin 2 (IL2), IL2 (gene 3558); assay: BSK_BT_xIL2: BioMAP Diversity Plus: BT Assay for Interleukin 2 (IL2) Biomarker Activity (AID 2284245); conditions: primary human B cells with PBMC
# Method in brief: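 The BT system combines human B cells with peripheral blood mononuclear cells. Twenty-four hours after chemical dosing, secreted IL-2 was measured with xMAP bead technology, and responses were analyzed as increases over DMSO controls.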
# [4] = read-out: Basic fibroblast growth factor (bFGF), FGF2 (gene 2247); assay: BSK_MyoF_bFGF: BioMAP Diversity Plus: MyoF Assay for Basic fibroblast growth factor (bFGF) Biomarker Activity (AID 2284246); conditions: primary human lung fibroblasts
# Method in brief: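 Chemicals are added to human lung fibroblast cultures and incubated 24 h. bFGF is then measured by ELISA, while parallel cultures receive SRB staining for total protein as a cytotoxicity check. Data are fitted upward against DMSO.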
# [5] = read-out: Collagen IV, COL4A1 (gene 1282); assay: BSK_MyoF_CollagenIV: BioMAP Diversity Plus: MyoF Assay for Collagen IV Biomarker Activity (AID 2284247); conditions: primary human lung fibroblasts
# Method in brief: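 Human lung fibroblast system, 24 h chemical exposure. Endpoint: Collagen IV by ELISA, upward fit vs DMSO.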
# [6] = read-out: Interleukin-8 (IL8), CXCL8 (gene 3576); assay: BSK_MyoF_IL8: BioMAP Diversity Plus: MyoF Assay for Interleukin-8 (IL8) Biomarker Activity (AID 2284261); conditions: primary human lung fibroblasts
# Method in brief: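 Human lung fibroblast (MyoF system) cultures dosed for 24 h, then IL-8 measured by ELISA. Response taken relative to DMSO; parallel SRB total-protein staining for cytotoxicity.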
# [7] = read-out: Decorin, DCN (gene 1634); assay: BSK_MyoF_Decorin: BioMAP Diversity Plus: MyoF Assay for Decorin Biomarker Activity (AID 2284265); conditions: primary human lung fibroblasts
# Method in brief: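 Human lung fibroblast cultures were dosed for 24 h, and decorin was then measured by ELISA. Parallel cultures were stained with sulforhodamine B for total protein as a cytotoxicity check. Gain of signal was fitted relative to DMSO.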
# [8] = read-out: Monokine induced gamma interferon (MIG), CXCL9 (gene 4283); assay: BSK_KF3CT_MIG: BioMAP Diversity Plus: KF3CT Assay for Monokine induced gamma interferon (MIG) Biomarker Activity (AID 2284248); conditions: primary human keratinocytes with fibroblasts
# Method in brief: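 Human keratinocyte–foreskin fibroblast co-culture; MIG measured by ELISA 24 h after chemical dosing, fitted upward versus DMSO. Cytotoxicity was assessed in parallel cultures by SRB total-protein staining read at 560 nm.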
# [9] = read-out: Vascular cell adhesion molecule 1 (VCAM1), VCAM1 (gene 7412); assay: BSK_BF4T_VCAM1: BioMAP Diversity Plus: BF4T Assay for Vascular cell adhesion molecule 1 (VCAM1) Biomarker Activity (AID 2284249); conditions: primary human bronchial epithelial cells with fibroblasts
# Method in brief: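 Cell-surface VCAM-1 quantified by ELISA after 24 h chemical exposure of human bronchial epithelial/dermal fibroblast co-cultures, with SRB staining in parallel wells for cytotoxicity; DMSO baseline, positive-direction fitting.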
# [10] = read-out: Plasminogen activator inhibitor-1 (PAI1), SERPINE1 (gene 5054); assay: BSK_KF3CT_PAI1: BioMAP Diversity Plus: KF3CT Assay for Plasminogen activator inhibitor-1 (PAI1) Biomarker Activity (AID 2284252); conditions: primary human keratinocytes with fibroblasts
# Method in brief: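 Cells (human keratinocytes co-cultured with foreskin fibroblasts) are exposed to test chemical for 24 h. PAI-1 is then measured by ELISA and analysed for signal gain against DMSO.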
# [11] = read-out: Monocyte Chemoattractant Protein-1 (MCP1), CCL2 (gene 6347); assay: BSK_IMphg_MCP1: BioMAP Diversity Plus: IMphg Assay for Monocyte Chemoattractant Protein-1 (MCP1) Biomarker Activity (AID 2284253); conditions: primary human endothelial cells with macrophages
# Method in brief: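 ELISA readout of MCP-1 at 24 hours in IMphg co-cultures of venular endothelial cells and macrophages, normalised to DMSO; parallel cultures stained with sulforhodamine B for overt cytotoxicity.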
# [12] = read-out: Macrophage Inflammatory Protein-1 Alpha (MIP1a), CCL3 (gene 6348); assay: BSK_IMphg_MIP1a: BioMAP Diversity Plus: IMphg Assay for Macrophage Inflammatory Protein-1 Alpha (MIP1a) Biomarker Activity (AID 2284255); conditions: primary human endothelial cells with macrophages
# Method in brief: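 MIP-1a protein levels were quantified by ELISA after 24 h treatment of human endothelial cell–macrophage co-cultures, compared with DMSO. Parallel cultures were fixed with TCA and stained with 0.1% SRB to gauge overt cytotoxicity.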
# [13] = read-out: CD69, CD69 (gene 969); assay: BSK_IMphg_CD69: BioMAP Diversity Plus: IMphg Assay for CD69 Biomarker Activity (AID 2284257); conditions: primary human endothelial cells with macrophages
# Method in brief: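 Readout is ELISA for CD69 in primary human venular endothelial cell/macrophage co-culture, taken at 24 h post-dosing. SRB staining of parallel cultures gauged overt cytotoxicity; signal increase versus DMSO defined activity.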
# [14] = read-out: Eotaxin 3, CCL26 (gene 10344); assay: BSK_BF4T_Eotaxin3: BioMAP Diversity Plus: BF4T Assay for Eotaxin 3 Biomarker Activity (AID 2284258); conditions: primary human bronchial epithelial cells with fibroblasts
# Method in brief: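 ELISA measurement of Eotaxin-3 after 24 h chemical exposure in a bronchial epithelial/dermal fibroblast co-culture, with DMSO as baseline. Parallel SRB staining (0.1% SRB after 10% TCA fixation, 560 nm) flagged overt cytotoxicity.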
# [15] = read-out: Monocyte Chemoattractant Protein-1 (MCP1), CCL2 (gene 6347); assay: BSK_BF4T_MCP1: BioMAP Diversity Plus: BF4T Assay for Monocyte Chemoattractant Protein-1 (MCP1) Biomarker Activity (AID 2284259); conditions: primary human bronchial epithelial cells with fibroblasts
# Method in brief: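 MCP-1 ELISA readout taken 24 h after dosing in the BF4T system (bronchial epithelial cells plus dermal fibroblasts). Parallel SRB total-protein staining flagged cytotoxicity; DMSO served as baseline, positive fitting direction.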
# [16] = read-out: Intercellular Adhesion Molecule 1 (ICAM1), ICAM1 (gene 3383); assay: BSK_BF4T_ICAM1: BioMAP Diversity Plus: BF4T Assay for Intercellular Adhesion Molecule 1 (ICAM1) Biomarker Activity (AID 2284260); conditions: primary human bronchial epithelial cells with fibroblasts
# Method in brief: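 ICAM-1 levels measured by ELISA after 24 h chemical treatment of bronchial epithelial cell/dermal fibroblast co-cultures, read against DMSO baseline. Overt cytotoxicity checked in parallel cultures by sulforhodamine B staining.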
# [17] = read-out: CD90, THY1 (gene 7070); assay: BSK_BF4T_CD90: BioMAP Diversity Plus: BF4T Assay for CD90 Biomarker Activity (AID 2284262); conditions: primary human bronchial epithelial cells with fibroblasts
# Method in brief: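 CD90 levels by ELISA after 24 h treatment of human bronchial epithelial cell/dermal fibroblast cultures, analysed versus DMSO. Overt cytotoxicity checked in parallel cultures by sulforhodamine B staining.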
# [18] = read-out: Interleukin-8 (IL8), CXCL8 (gene 3576); assay: BSK_BF4T_IL8: BioMAP Diversity Plus: BF4T Assay for Interleukin-8 (IL8) Biomarker Activity (AID 2284263); conditions: primary human bronchial epithelial cells with fibroblasts
# Method in brief: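 Human bronchial epithelial cells with dermal fibroblasts co-culture; IL-8 measured by ELISA 24 hours after dosing, fitted vs DMSO. Cytotoxicity tracked in parallel cultures by SRB total-protein staining.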
# [19] = read-out: Interleukin-1 alpha (IL1a), IL1A (gene 3552); assay: BSK_BF4T_IL1a: BioMAP Diversity Plus: BF4T Assay for Interleukin-1 alpha (IL1a) Biomarker Activity (AID 2284264); conditions: primary human bronchial epithelial cells with fibroblasts
# Method in brief: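 ELISA read-out of IL-1α from bronchial epithelial cell/dermal fibroblast co-cultures 24 h after compound addition. Increases scored against DMSO negative control. Cytotoxicity monitored by sulforhodamine B staining of parallel cultures.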
# [20] = read-out: KRT18 (gene 3875); assay: BSK_BF4T_Keratin818: BioMAP Diversity Plus: BF4T Assay for Keratin 818 Biomarker Activity (AID 2284266); conditions: primary human bronchial epithelial cells with fibroblasts
# Method in brief: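 Keratin 8/18 levels quantified by ELISA after 24 h chemical treatment of bronchial epithelial cell/dermal fibroblast co-cultures, fitted in positive direction relative to DMSO. Parallel SRB staining tracks overt cytotoxicity.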
structure (smiles),measurement,setting,value
CCOC(=O)C=Cc1ccccc1,outcome,[1],inactive
same,outcome,[2],inactive
same,outcome,[3],inactive
same,outcome,[4],inactive
same,outcome,[5],inactive
same,outcome,[6],inactive
same,outcome,[7],inactive
COc1ccccc1NC(=O)CC(C)=O,outcome,[1],inactive
same,outcome,[2],inactive
same,outcome,[3],inactive
same,outcome,[4],inactive
same,outcome,[5],inactive
same,outcome,[6],inactive
same,outcome,[7],inactive
CC(C)(C)c1cccc(O)c1,outcome,[1],inactive
same,outcome,[2],inactive
same,outcome,[3],inactive
same,outcome,[4],inactive
same,outcome,[5],inactive
same,outcome,[6],inactive
same,outcome,[7],inactive
C=CC(=O)OCC(CO)(COC(=O)C=C)COC(=O)C=C,AC50,[1],1150 nM (active)
same,AC50,[2],1390 nM (active)
same,AC50,[3],1270 nM (active)
same,AC50,[4],1620 nM (active)
same,outcome,[5],inactive
same,AC50,[6],4240 nM (active)
same,AC50,[7],3970 nM (active)
O=S1(=O)CC(Cl)(Cl)C(Cl)(Cl)C1,AC50,[1],515 nM (active)
same,AC50,[2],1130 nM (active)
same,AC50,[3],703 nM (active)
same,AC50,[4],2060 nM (active)
same,AC50,[5],1.85 µM (active)
same,outcome,[6],inactive
same,outcome,[7],inactive
CC(C)Cc1ccc(C(C)C(=O)O)cc1 (centres undefined),outcome,[1],inactive
same,outcome,[2],inactive
same,outcome,[3],inactive
same,outcome,[4],inactive
same,outcome,[5],inactive
same,outcome,[6],inactive
same,outcome,[7],inactive
CCOC(=O)CCCCCCCCC(=O)OCC,outcome,[1],inactive
same,outcome,[2],inactive
same,outcome,[3],inactive
same,outcome,[4],inactive
same,outcome,[5],inactive
same,outcome,[6],inactive
same,outcome,[7],inactive
O=C(O)C(F)(F)OC(F)(F)C(F)(F)OC(F)(F)C(F)(F)C(F)(F)C(F)(F)F,outcome,[1],inactive
same,outcome,[2],inactive
same,outcome,[3],inactive
same,outcome,[4],inactive
same,AC50,[5],43.5 µM (active) and 38.4 µM (active)
same,outcome,[8],inactive
same,outcome,[9],inactive
same,outcome,[10],inactive
same,outcome,[11],inactive
same,outcome,[12],inactive
same,AC50,[13],40300 nM (active)
same,outcome,[13],inactive
same,AC50,[14],5.34 µM (active) and 2.49 µM (active)
same,AC50,[15],8.8 µM (active) and 220 nM (active)
same,outcome,[16],inactive
same,outcome,[6],inactive
same,outcome,[17],inactive
same,AC50,[18],1.82 µM (active) and 4.77 µM (active)
same,outcome,[19],inactive
same,outcome,[7],inactive
same,outcome,[20],inactive
CC(=O)c1ccc(C)cc1,outcome,[8],inactive
same,outcome,[10],inactive
CC=CC(=O)C1=C(C)C=CCC1(C)C,outcome,[1],inactive
same,outcome,[2],inactive
same,outcome,[3],inactive
same,outcome,[4],inactive
same,outcome,[5],inactive
same,outcome,[6],inactive
same,outcome,[7],inactive

# — PubChem BioAssay (EPA / NIEHS)
